Assay [1] is described as follows: small molecules captured by biotinylated probe aFSTL3 – biochemical, small-molecule microarray, fluorescence 635/667, stem cell growth factor project, primary screen (AID 1064).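 Further: measures binding of the biotinylated anti-FSTL3 antibody to printed compounds.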 As to conditions: higher = more signal.
The nature of assay [2]: binders from COS7 lysate, DM2A8 probe, primary screen, torsin A project, cell lysate, small-molecule microarray, fluorescence 635/667 (AID 1065). As to conditions: higher = more signal, COS7 lysate expressing mutant human TOR1A.
The nature of assay [3]: small molecules captured by biotinylated probe aFGF2 – biochemical, small-molecule microarray, fluorescence 635/667, stem cell growth factor project, primary screen (AID 1067).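 Further: measures binding of biotinylated aFGF2 protein to printed compounds on slides; z-score merges feature fluorescence and signal-to-noise across triplicate slides.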 As to conditions: higher = more signal.
Assay [4] in a line: small molecules captured by biotinylated probe aFGF10 – biochemical, small-molecule microarray, fluorescence 635/667, stem cell growth factor project, primary screen (AID 1071).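 Further: score merges 667 nm spot intensity and signal to noise from triplicate slides.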 Particulars: higher = more signal.
The target in assay [5] is Neurogenic locus notch homolog protein 2 (Homo sapiens) (UniProt Q04721). Description: small molecules binding Notch2 protein – biochemical, small-molecule microarray, 635 nm fluorescence, stem cell growth factors, primary screen (AID 1073). As to conditions: higher = more signal.
Sequence of Neurogenic locus notch homolog protein 2 (Homo sapiens) (Q04721 whole entry, looked up, canonical isoform): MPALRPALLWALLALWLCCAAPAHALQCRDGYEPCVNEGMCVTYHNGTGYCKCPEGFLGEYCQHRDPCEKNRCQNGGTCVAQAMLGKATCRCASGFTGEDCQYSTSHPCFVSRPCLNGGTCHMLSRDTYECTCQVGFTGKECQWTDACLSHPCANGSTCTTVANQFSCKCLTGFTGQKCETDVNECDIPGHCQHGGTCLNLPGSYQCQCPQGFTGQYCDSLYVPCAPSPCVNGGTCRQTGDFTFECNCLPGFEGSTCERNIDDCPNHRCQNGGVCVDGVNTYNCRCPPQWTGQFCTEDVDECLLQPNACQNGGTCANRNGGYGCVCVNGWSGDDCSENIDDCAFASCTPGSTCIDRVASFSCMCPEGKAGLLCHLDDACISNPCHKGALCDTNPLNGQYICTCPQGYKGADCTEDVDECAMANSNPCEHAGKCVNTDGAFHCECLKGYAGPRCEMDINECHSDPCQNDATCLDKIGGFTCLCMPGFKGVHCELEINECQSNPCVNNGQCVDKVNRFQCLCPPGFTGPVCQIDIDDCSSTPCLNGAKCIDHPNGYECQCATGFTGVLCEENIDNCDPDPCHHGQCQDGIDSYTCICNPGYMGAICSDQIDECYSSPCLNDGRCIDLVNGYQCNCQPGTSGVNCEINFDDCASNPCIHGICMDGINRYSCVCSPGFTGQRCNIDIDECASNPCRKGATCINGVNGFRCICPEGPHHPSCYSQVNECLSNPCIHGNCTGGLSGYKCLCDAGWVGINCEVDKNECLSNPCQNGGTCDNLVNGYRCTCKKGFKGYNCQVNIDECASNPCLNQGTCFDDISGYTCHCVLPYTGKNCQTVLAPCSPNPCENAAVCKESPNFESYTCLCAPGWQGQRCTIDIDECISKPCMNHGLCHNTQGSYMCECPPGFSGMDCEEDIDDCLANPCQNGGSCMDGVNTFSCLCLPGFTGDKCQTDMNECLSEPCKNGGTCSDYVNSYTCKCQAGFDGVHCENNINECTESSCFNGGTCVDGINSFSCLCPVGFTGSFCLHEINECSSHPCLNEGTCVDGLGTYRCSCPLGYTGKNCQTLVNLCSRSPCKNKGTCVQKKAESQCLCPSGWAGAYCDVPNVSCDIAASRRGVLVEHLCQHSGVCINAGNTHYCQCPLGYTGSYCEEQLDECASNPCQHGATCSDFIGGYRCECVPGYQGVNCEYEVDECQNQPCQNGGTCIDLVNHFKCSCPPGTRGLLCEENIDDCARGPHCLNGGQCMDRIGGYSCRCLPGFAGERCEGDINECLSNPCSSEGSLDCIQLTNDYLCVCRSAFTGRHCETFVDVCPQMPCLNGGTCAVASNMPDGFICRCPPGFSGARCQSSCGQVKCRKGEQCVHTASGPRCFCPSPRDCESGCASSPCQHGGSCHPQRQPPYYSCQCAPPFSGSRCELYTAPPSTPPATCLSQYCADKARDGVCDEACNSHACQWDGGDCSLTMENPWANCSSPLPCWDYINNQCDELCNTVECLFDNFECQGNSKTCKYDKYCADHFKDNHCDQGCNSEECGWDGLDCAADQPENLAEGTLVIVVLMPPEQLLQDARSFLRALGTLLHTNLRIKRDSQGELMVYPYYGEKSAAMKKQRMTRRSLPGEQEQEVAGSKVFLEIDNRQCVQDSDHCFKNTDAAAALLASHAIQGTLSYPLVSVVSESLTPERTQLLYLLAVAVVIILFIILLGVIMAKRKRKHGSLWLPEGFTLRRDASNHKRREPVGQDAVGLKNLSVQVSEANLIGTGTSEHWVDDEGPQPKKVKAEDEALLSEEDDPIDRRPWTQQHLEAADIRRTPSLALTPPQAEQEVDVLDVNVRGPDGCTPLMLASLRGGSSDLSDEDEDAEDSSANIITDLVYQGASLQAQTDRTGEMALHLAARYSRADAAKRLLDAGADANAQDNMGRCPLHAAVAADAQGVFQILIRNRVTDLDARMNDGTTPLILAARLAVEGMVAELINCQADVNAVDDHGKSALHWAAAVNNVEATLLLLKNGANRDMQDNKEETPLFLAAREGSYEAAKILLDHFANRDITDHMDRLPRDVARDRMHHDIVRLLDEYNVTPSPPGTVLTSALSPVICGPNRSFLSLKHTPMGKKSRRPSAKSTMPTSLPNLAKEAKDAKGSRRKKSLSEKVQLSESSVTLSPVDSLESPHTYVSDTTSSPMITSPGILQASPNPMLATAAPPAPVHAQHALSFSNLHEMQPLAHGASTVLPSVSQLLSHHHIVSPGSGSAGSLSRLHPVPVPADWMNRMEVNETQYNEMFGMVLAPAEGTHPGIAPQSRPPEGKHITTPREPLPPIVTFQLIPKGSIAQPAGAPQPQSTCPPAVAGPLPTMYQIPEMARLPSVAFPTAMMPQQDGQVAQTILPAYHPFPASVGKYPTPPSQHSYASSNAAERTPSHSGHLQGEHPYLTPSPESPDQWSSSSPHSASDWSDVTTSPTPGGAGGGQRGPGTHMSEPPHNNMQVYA
Assay [6] deals with Pro-neuregulin-1, membrane-bound isoform (Homo sapiens) (UniProt Q02297). Description: small molecules binding neuregulin-1 protein – biochemical, small-molecule microarray, fluorescence 635/667, psychiatric disease protein project, primary screen (AID 1075).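 Further: score combines 667 nm spot fluorescence with signal to noise.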 Particulars: NRG1 binding, 635 nm fluorescence, higher = more signal.
Sequence of Pro-neuregulin-1, membrane-bound isoform (Homo sapiens) (Q02297 whole entry, looked up, the tested form may be a part, canonical isoform): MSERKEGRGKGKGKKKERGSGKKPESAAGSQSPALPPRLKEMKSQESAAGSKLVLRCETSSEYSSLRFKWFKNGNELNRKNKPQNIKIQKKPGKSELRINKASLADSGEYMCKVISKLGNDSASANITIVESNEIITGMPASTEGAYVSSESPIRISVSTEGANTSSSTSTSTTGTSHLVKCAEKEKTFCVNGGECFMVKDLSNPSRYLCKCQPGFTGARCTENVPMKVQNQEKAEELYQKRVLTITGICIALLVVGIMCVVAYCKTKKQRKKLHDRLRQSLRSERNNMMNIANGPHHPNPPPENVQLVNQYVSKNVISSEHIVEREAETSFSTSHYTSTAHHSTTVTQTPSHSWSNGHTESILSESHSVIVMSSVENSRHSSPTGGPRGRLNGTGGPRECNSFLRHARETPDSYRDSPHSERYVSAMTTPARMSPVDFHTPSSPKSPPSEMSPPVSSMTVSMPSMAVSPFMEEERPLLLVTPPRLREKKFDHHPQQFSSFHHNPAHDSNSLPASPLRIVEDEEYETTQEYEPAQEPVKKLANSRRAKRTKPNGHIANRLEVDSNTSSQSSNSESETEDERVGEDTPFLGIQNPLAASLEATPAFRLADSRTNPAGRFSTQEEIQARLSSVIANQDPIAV
In assay [7] the test system is Neuregulin-1 EGF-like domain. Description: small molecules binding NRG1 EGF domain – biochemical, small-molecule microarray, 635 nm fluorescence, primary screen (AID 1081).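 Further: binding of the protein to compounds printed on small-molecule microarray slides.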 As to conditions: higher = more signal.
The nature of assay [8]: FRG1 expression reporter modulators in myotubes – cell-based, C2C12 myotubes, firefly/Renilla luciferase, luminescence, FRG1 inhibition for FSHD, primary screen (AID 1084). Particulars: FRG1 promoter luciferase, higher = more signal, called active from +8 up or from −8 down.
Assay [9] in a line: small molecules captured by biotinylated probe aFST – biochemical, small-molecule microarray, fluorescence 635/667, stem cell growth factor project, primary screen (AID 1086).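 Further: score merges 667 nm fluorescence with signal-to-noise of each printed compound spot.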 As to conditions: higher = more signal.
The nature of assay [10]: binders of probe aHhip on microarray, primary screen, stem cell growth factor project, biochemical, small-molecule microarray, fluorescence 635/667 (AID 1087).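 Further: score merges spot fluorescence at 667nm with spot signal to noise ratio.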 As to conditions: higher = more signal.

The source of these data is PubChem BioAssay.

Each structure is given as a SMILES string. Active and inactive are the calls of the source.

Turning to `O=C1OCC=C[C@H]2OC34C=CCN(c5ccc(Cl)cc5)C(=O)[C@H]3N(CCCCCO)C(=O)[C@@H]4[C@@H]12` (stereo not given in full), the composite z-score in assay [1] is 0.716; in assay [2], 1.77; in assay [3], -0.163; in assay [4] it was -0.815; in assay [5], -1.07; in assay [6], -0.0571. For the same compound, the composite z-score in assay [7] was 1.06; in assay [9], -0.354; in assay [10], -0.236. Besides, the z-score in [8] is -0.633 (inactive).
Turning to `NC(=O)NCC#Cc1ccc2c(c1)[C@]1(C(=O)N2)[C@H](c2ccc(O)cc2)N2[C@H](c3ccccc3)[C@H](c3ccccc3)OC(=O)[C@H]2[C@@H]1C(=O)Nc1nc2ccccc2s1`, the composite z-score in assay [1] is 0.289; in assay [2], 0.21; in [3], -0.0222; in assay [4] it was 0.478; in [5], 0.768; in assay [6], 0.434. The composite z-score in [7] is 0.633; in assay [9], 0.185; in [10] it was 0.0881. In [8], the z-score was 0.63 (inactive).
`C=C(C(=O)CC[C@H](OC(=O)c1cccnc1)c1ccc(CO)o1)C(C)C`: the composite z-score is -0.201 in assay [1]; 0.674 in [2]; -0.0415 in assay [3]; 0.467 in assay [4]; 0.355 in assay [5]; 0.904 in [6]. Besides, the composite z-score in assay [7] is 1.25; in assay [9], 0.28; in assay [10], -0.121. The z-score in [8] is 0.0619 (inactive).
For `COc1ccc(CCNC(=O)[C@@]2(Sc3ccc(C)cc3)CC(=O)N(Cc3cc(C(F)(F)F)cc(C(F)(F)F)c3)[C@@H]2c2ccc(CO)cc2I)cc1`, the composite z-score was 0.332 in assay [1]; -0.671 in [2]; -0.0894 in assay [3]; -0.0189 in [4]; -0.632 in assay [5]; 0.899 in assay [6]. Moreover, the figures for the composite z-score in assay [7], in assay [9] and in assay [10] were 1.07, 0.582 and -0.271, respectively. For the same compound, in [8], the z-score was 0.214 (inactive).
Take `O=C1O[C@@H](c2ccccc2)[C@@H](c2ccccc2)N2[C@@H](c3ccccc3OCCO)[C@]3(C(=O)Nc4ccc(C#CCCO)cc43)[C@@H](C(=O)Nc3nc4ccccc4s3)[C@H]12`: the composite z-score was -0.0348 in [1]; 0.74 in [2]; -0.0165 in [3]; 1.07 in assay [4]; 1.36 in [5]; 1.5 in [6]. Further, the figures for the composite z-score in assay [7], in [9] and in assay [10] were 1.3, 0.73 and 0.28, respectively. Moreover, the z-score in assay [8] is -2.4 (inactive).
In the case of `CCC[C@@H]1C[C@@]1(CCC)[C@@H](NP(=O)(c1ccccc1)c1ccccc1)c1ccc(Cl)cc1`, the composite z-score is 0.337 in [1]; -0.23 in [2]; 0.0368 in [3]; -0.387 in assay [4]; -0.615 in assay [5]; -0.23 in assay [6]. Moreover, the composite z-score is -0.414 in [7], -0.223 in [9] and 0.982 in assay [10]. In addition, the z-score in assay [8] is 1.8 (inactive).
In the case of `C=C(/C(=C/C[C@@H](OC(=O)c1ccncc1)c1ccc(OCCO)cc1)c1cc(C(=O)OC)ccc1OC)C(C)C`, the composite z-score is -0.445 in [1]; 1.24 in assay [2]; -0.139 in [3]; 0.93 in assay [4]; 0.833 in assay [5]; 0.679 in [6]. Moreover, the composite z-score was 1.13 in assay [7], 0.0136 in assay [9] and -0.399 in assay [10]. Moreover, the z-score in assay [8] was 0.317 (inactive).
Take `CCOC(=O)[C@H]1C/C=C/C[C@H](C(=O)OCC)C(=O)O[C@H]2[C@@H](OC)O[C@H](CO)[C@@H](OC(=O)CCc3ccccc3)[C@@H]2OC1=O`: the composite z-score in [1] is -0.146; in assay [2], -0.267; in assay [3], 0.461; in assay [4], -0.485; in assay [5] it was -1.08; in assay [6], 0.815. For the same compound, the results for the composite z-score in assay [7], in assay [9] and in [10] were -0.0615, -0.555 and -0.169, respectively. Also, in [8], the z-score is -1.26 (inactive).
Turning to `CCOC(=O)[C@H]1C/C=C/C[C@H](C(=O)OCC)C(=O)O[C@H]2[C@@H](OC)O[C@H](CO)[C@@H](OC(=O)Nc3ccc(OC)cc3)[C@@H]2OC1=O`, the composite z-score was -0.0119 in assay [1]; 0.753 in assay [2]; 0.0386 in assay [3]; 0.803 in assay [4]; 1.16 in assay [5]; 0.309 in [6]. The figures for the composite z-score in [7], in assay [9] and in [10] were 0.94, 0.363 and 0.675, respectively. Further, in assay [8], the z-score is 2.18 (inactive).
Turning to `CC(C)(C)N1CC=CC23O[C@@H]4C=CCOC(=O)[C@@H]4[C@H]2C(=O)N(CCCO)[C@@H]3C1=O` (stereo not given in full), the composite z-score in [1] is 0.698; in assay [2], -0.182; in [3], -0.199; in assay [4], -0.838; in assay [5], -1.54; in [6], -0.475. Moreover, the composite z-score was 1.08 in [7], -1 in assay [9] and -0.0994 in assay [10]. In addition, in assay [8], the z-score was 0.619 (inactive).
As for `O=C(CS)NCCCCCCNC(=O)[C@@H]1C[C@@H]2C(=O)N3CCC[C@H]3C(=O)N2[C@@H]1c1cccc(OCCO)c1`, the composite z-score is 0.145 in assay [1]; 0.804 in assay [2]; 0.109 in [3]; 0.256 in assay [4]; 0.407 in [5]; 1.28 in assay [6]. The results for the composite z-score in assay [7], in assay [9] and in assay [10] were 0.911, -0.022 and -0.0645, respectively. Moreover, in assay [8], the z-score is 1.05 (inactive).
Regarding `COCCOC(=O)N1C(=O)[C@@]2(c3cc(C#CC4=CCCCC4)ccc31)[C@H](c1ccccc1OCCO)N1[C@H](c3ccccc3)[C@H](c3ccccc3)OC(=O)[C@H]1[C@@H]2C(=O)N1CCc2cc(OC)c(OC)cc2C1`, the composite z-score in assay [1] is -0.516; in assay [2], 0.433; in assay [3] it was 0.0571; in assay [4], 0.515; in assay [5] it was 1.18; in assay [6], 0.319. Besides, the composite z-score was 1.07 in assay [7], 0.401 in assay [9] and -0.521 in assay [10]. In addition, the z-score in [8] was -0.202 (inactive).
For the compound `CC=CC(O)C1C=CC2C(=O)N(C)C(=O)C2N1Nc1ccc([N+](=O)[O-])cc1[N+](=O)[O-]` (stereo not given), the composite z-score in [1] was 0.028; in assay [2], -0.183; in assay [3] it was -0.185; in [4], -0.0156; in assay [5], -0.346; in assay [6], 1.2. Also, the composite z-score in assay [7] was 1.29; in assay [9] it was -0.441; in assay [10], 0.312. Also, the z-score in assay [8] is 0.639 (inactive).
Regarding `CC(C)(C)OC(=O)CC[C@]1(C(=O)NCCN2CCOCC2)N=C(c2ccc(OCCCO)cc2)O[C@H]1c1ccccc1`, the composite z-score is 0.445 in assay [1]; -1.1 in assay [2]; -0.0939 in assay [3]; -0.109 in assay [4]; -0.313 in assay [5]; 1.66 in assay [6]. Further, the composite z-score in assay [7] was 1.09; in assay [9], 0.285; in [10], -0.0618. The z-score in assay [8] is 0.273 (inactive).
As to `COc1ccc(C(O)C2C=CC3C(=O)N(c4ccccc4)C(=O)C3N2Nc2ccccc2)cc1OCc1ccccc1` (stereo not given), the composite z-score in assay [1] stood at 0.12; in [2], 0.748; in [3], 0.206; in assay [4] it was 1.1; in [5], 1.51; in assay [6], 1.48. Moreover, the composite z-score in [7] stood at 1.15; in [9] it was 1.64; in [10] it was 0.0515. Besides, the z-score in assay [8] was 0.0678 (inactive).
